An excerpt weighted towards active compounds, which were near 21% of everything screened.
AMA1 RON2 block: qHTS for Inhibitors of AMA1-RON; Towards Development of Antimalarial Drug Lead: Primary Screen. Potency, µM (titrated, usually from 58.2 µM), most hits filed as inhibitors. Plasmodium falciparum AMA1 (3D7) - RON2 peptide interaction. 360,000 tested, 0.2% active. AID 720542, 2013. AlphaScreen AMA1-biotinylated RON2 peptide binding; note: nearly all actives have a fitted effect of over 45% in size
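AMA1 (3D7) with his tag at 25 nM final met compounds first, then biotinylated RON2 peptide at 25 nM; detection used donor plus acceptor beads, 10 µg/mL apiece, read by AlphaScreen after 30 min at room temperature.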
Shiga toxin inh: A qHTS for Small Molecule Inhibitors of Shiga Toxin. Vero cells, Shiga toxin protein synthesis inhibition reporter. 290,000 tested, 9.2% active. inhibition, % at 38.7 µM; in the data active = inhibition mostly above about 28%, no sharp cut-off; inactive = mostly below about 43%
Pf growth 48h: Primary qHTS for delayed death inhibitors of the malarial parasite plastid, 48 hour incubation | P. falciparum luciferase growth in erythrocytes, 48 h | 310,000 tested, 5.9% active | AID 504832, 2011 | Potency, µM (highest dose often 28.7 µM), usual class: inhibitors
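A one-generation exposure of luciferase-tagged malaria parasites in RPMI 1640/Albumax erythrocyte culture, 37 C and 5% CO2. Inhibition is inferred from decreased luminescence after adding detection reagent.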
HCV inh: qHTS Assay for Inhibitors of Hepatitis C Virus (HCV); 340,000 tested, 3.4% active; AID 651820, 2012; Potency, µM (highest dose often 41.8 µM), most hits filed as inhibitors; Huh7.5.1 HCVcc-Cre infection, luciferase reporter, 44 h
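Cells seeded at 1,000/well and cultured 4 h, then compounds added followed by HCVcc-Cre virus (~0.5 moi). After 44 h further culture, luciferase substrate was added, plates held 15 min at room temperature, and luminescence read for 15 sec.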
CHX counter: Cycloheximide Counterscreen for Small Molecule Inhibitors of Shiga Toxin | cell reporter, cycloheximide protein synthesis inhibition counterscreen | max response, % | 300,000 tested, 12% active | AID 2314, 2010; in the data active = max response mostly above about 13%, no sharp cut-off; inactive = mostly below about 14%; note: read at 38.3 µM for the half of the compounds with a filed dose
Pf growth 96h: Primary qHTS for delayed death inhibitors of the malarial parasite plastid, 96 hour incubation; AID 504834, 2011; 320,000 tested, 6.9% active; P. falciparum luciferase reporter growth, 96 h; Potency, µM (titrated, usually from 28.7 µM), most hits filed as inhibitors
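P. falciparum expressing integrated firefly luciferase, in erythrocytes at 2% hematocrit, 0.05% parasitemia, incubated with compounds 96 h at 37 C, 5% CO2. Growth inhibition read as loss of luminescence; two-generation exposure targets delayed-death apicoplast inhibitors.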
A number is an active result; n = inactive; u = inconclusive; x = not tested or not shown; + = active, no number; [ ] = another dose, or the depositor's remark. Unless noted, calls come from the whole dose curve; as a rule, active = well fitted curve in the direction sought with a large enough effect; inconclusive = small, poorly fitted or top-dose-only effect, or another doubt; inactive = no such curve, though single readings can be large; an effect the other way counts as inactive or inconclusive.

SMILES	AMA1 RON2 block	Shiga toxin inh	Pf growth 48h	HCV inh	CHX counter	Pf growth 96h
CCN(C(=O)CSc1nc2ccccc2n1C)C1CCS(=O)(=O)C1 (stereo unspecified)	n	x	n	n	x	n
Cc1cc(C)c(C)c(S(=O)(=O)N2CCC(C(=O)NNC(=O)c3ccccc3O)CC2)c1C	n	x	n	7.08µM	x	n
CC(=O)Nc1ccc(NC(=O)CSc2ccc([N+](=O)[O-])cn2)cc1	n	n	n	n	n	n
CCN(CC)c1ccc2c(Cl)cc(=O)oc2c1	n	n	n	n	n	n
Cc1ccc(NC(=O)CSCC(=O)N2CCN(c3cccc(C(F)(F)F)c3)CC2)cc1	n	x	u	n	x	n
Cc1ccccc1C(=O)N1CCC(C(=O)Nc2ccc(S(=O)(=O)N3C(C)CCCC3C)cc2)CC1 (stereo unspecified)	n	x	x	u	x	x
CSCCNC(=O)C1(C)CCN1C(=O)c1cc(C)n(C)n1 (stereo unspecified)	n	x	x	x	x	x
COc1ccccc1CN1C[C@@H]2C[C@@H](c3cccc(C)c3)N3CCC[C@@]23C1=O	n	n	u	n	n	10µM
CCC(=O)NC(c1cccc([N+](=O)[O-])c1)c1c(OC(C)=O)ccc2ccccc12 (stereo unspecified)	n	n	13.1µM	n	n	n
CCCC[C@]12Cc3ccccc3C(O1)c1c(cc(-c3ccccc3)oc1=O)O2	x	+	0.43µM	x	n	1.5µM
CC(=O)Nc1cc[n+](C(C)C(=O)c2ccc(Cl)cc2)cc1 (stereo unspecified)	n	n	u	u	n	n
C/C(=N\NC(=O)c1cccc([N+](=O)[O-])c1)c1cccs1	n	39.0	n	n	n	n
COc1cc(OC)c(OC)cc1CN(C)C(c1ccccc1)c1nnnn1-c1ccccc1C (stereo unspecified)	u	n	u	13µM	n	10µM
Cc1cc(C(=O)NNC(=S)NC(C)c2ccccc2)c2ccccc2n1 (stereo unspecified)	n	n	n	n	n	10µM
CC1CCN(S(=O)(=O)c2ccc3c4c2CC(=O)N4CC(C)S3)CC1 (stereo unspecified)	n	n	8.28µM	n	n	n
Cc1ccc(-c2n[nH]c(=S)n2/N=C/c2ccc(C(=O)O)cc2)cc1	n	n	x	n	n	n
CC(C)c1nc(NCCN2CCOCC2)c(C#N)c2c1COC(C)(C)C2	n	n	u	u	n	n
O=C(Nc1cccc([N+](=O)[O-])c1)c1ccc2snnc2c1	n	n	n	n	n	n
CCCCC(=O)N1C/C=C\C(c2ccc(OC)cc2)N(Cc2ccc(F)cc2)C(=O)C1C (stereo unspecified)	x	n	x	x	n	x
O=C(CN1CCCCCCC1)N/N=C/c1ccc(F)c(F)c1	n[2.32 µM]	n	n	n	n	n
CCc1nc2nc(C)c(NS(=O)(=O)c3ccc(Cl)s3)c(=O)n2[nH]1	n	n	u	n	n	u
Cc1noc(C)c1-c1ccc2ncnc(NCc3ccc(F)cc3)c2c1	x	n	x	x	n	x
Cc1cc(C(=O)COc2ccc3ccc(=O)oc3c2)c(C)n1Cc1cccs1	n[11.6 µM]	n	n	n	19.9	u
CCOC(=O)c1c(-c2ccc(C)o2)csc1NC(=O)CSc1nnnn1-c1ccccc1	n	n	u	1.8µM	n	x
CN(C)S(=O)(=O)c1ccc(C(=O)NCCC(=O)N2CCCC2)cc1	n	n	n	n	n	n
SMILES	AMA1 RON2 block	Shiga toxin inh	Pf growth 48h	HCV inh	CHX counter	Pf growth 96h
CC(C)(C)c1ccc2c(c1)N(CC(=O)N1CCCC1)C(=O)CO2	n	n	11.7µM	n	n	n
Nc1ccccc1Nc1cc(-c2ccccc2)nn1-c1ccccc1	u	n	n	n	18.4	u
Cc1cc(C)cc(OCC(=O)Nc2ccc3c(c2)OCCO3)c1	n	n	n	n	n	n
COc1ccccc1NS(=O)(=O)c1c(C)[nH]c(C)c1C(=O)N1CCCC1	n	n	n	n	n	n
Cc1sc2c(c1C)CN(CCN1CCOCC1)CN2C(=O)c1ccccc1	n	n	n	n	20	n
CC(=O)C1=CCC(c2ccccc2)N(Cc2ccccc2)C1 (stereo unspecified)	n	x	x	x	x	x
FC(F)(F)c1cccnc1Oc1ccc(C2=NCCS2)cc1	n	59	u	n	30	2.6µM
COc1ccccc1OCc1cc(-c2ccccc2)no1	n	89	n	n	68	n
Brc1ccc(-c2csc(N3CCc4ccccc4C3)n2)cc1	n	n	n	u	n	n
c1coc(-c2nc3cc4ccccc4cc3nc2-c2ccco2)c1	x	66.2	x	x	25.5	x
CCOC(=O)c1nc2c(ccc3ccccc32)cc1C	n	42	n	u	17	n
Cc1ccc(S(=O)(=O)Nc2cc(Cl)c(O)c3ncccc23)cc1	n	n	7.4µM	u	n	n
CC(NC(=O)c1ccc2c(c1)OCO2)C(c1cccs1)N1CCN(c2ccccc2)CC1 (stereo unspecified)	u	n	n	n	n	12µM
OC(CNCC1CCCCC1)COc1ccccc1 (stereo unspecified)	n	n	n	n	n	u
Cc1sc2ncnc(NCC(C)(C)N3CCOCC3)c2c1C	n	n	x	5.6µM	n	u
Cn1c(-c2ccccc2)c(C#Cc2ccc(N)cc2)c2ccccc21	n	x	x	u	x	x
O=C(c1cccc(S(=O)(=O)N2CCc3ccccc32)c1)N1CCN(c2ccccc2)CC1	u	x	u	10µM	x	10µM
CCOC(=O)[C@]12CCCC=C1N(Cc1ccc(Cl)cc1Cl)C(=O)[C@H](CC(=O)N1CCN(C(=O)C3CC3)CC1)C2	n	x	x	x	x	x
O=C(OCc1nc2ccccc2s1)[C@@H]1CCCN1S(=O)(=O)c1ccccc1F	x	n	n	n	26	x
Cc1cc(C(=O)CSc2nnnn2C)c(C)n1Cc1ccco1	n	87	n	n	71	n
CC(C)(C)NC(=O)CSc1nc2[nH]ncc2c(=O)[nH]1	n	n	n	n	n	n
Cn1c(=Nc2ccccc2)sc2ccccc21	n	n	n	n	36	x
O=C(CSc1ccc([N+](=O)[O-])cn1)Nc1nccs1	n	n	u	n	n	u
Cn1cc(C(=O)NCC2COc3ccccc3O2)c(=O)c2cc(S(=O)(=O)N3CCCCC3)ccc21 (stereo unspecified)	n	n	12µM	n	n	x
CCOC(=O)CC1=CCc2c1ccc(OC)c2OC	n	x	x	n	x	x
SMILES	AMA1 RON2 block	Shiga toxin inh	Pf growth 48h	HCV inh	CHX counter	Pf growth 96h
CCOc1ccc(S(=O)(=O)N(CC(=O)N/N=C/c2cccs2)c2ccc(C)cc2)cc1	n	n	13µM	u	n	u
OC(c1ccc(CN2CCCCC2)cc1)c1ncc(-c2ccccc2)[nH]1 (stereo unspecified)	n	x	x	x	x	x
Nc1nnnn1/N=C/c1ccccn1	n	n	n	n	n	6.6µM
CCC(=O)NC(c1ccccc1)c1c(OC(C)=O)ccc2ccccc12 (stereo unspecified)	n	n	u	n	n	10.4µM
COc1ccccc1C(=O)Nc1ccnn1C1CCN(C(=O)c2ccoc2C)CC1	n	n	n	n	14.9	u
COc1ccc(C(=O)O)cc1S(=O)(=O)N1CCSCC1	n	n	n	n	n	n

Screens: PubChem, National Center for Advancing Translational Sciences (NCATS)
